Assay in all cases: NCI-60 one-dose screen, 48 h (100 = growth as untreated, 0 = no growth, -100 = all killed)
Common to all, as to conditions: 10 µM unless noted

Assay [1] has as its system SR leukemia.
The test system of assay [2] is RPMI-8226 leukemia.
The subject of assay [3] is OVCAR-8 ovarian.
Assay [4] has as its system OVCAR-5 ovarian.
Assay [5] relates to OVCAR-4 ovarian.
The subject of assay [6] is SK-OV-3 ovarian.
The subject of assay [7] is IGROV1 ovarian.
In assay [8] the test system is OVCAR-3 ovarian.
Assay [9] has as its system HS 578T breast.
The subject of assay [10] is NCI/ADR-RES ovarian.
The test system of assay [11] is T-47D breast.
For assay [12], the system named is BT-549 breast.
Assay [13] deals with MDA-MB-435 melanoma.
Assay [14] concerns SW-620 colon.
Assay [15] relates to MCF7 breast.
For assay [16], the system named is HCT-116 colon.
Assay [17] relates to HCC-2998 colon.
The test system of assay [18] is KM12 colon.
For assay [19], the system named is MDA-MB-468 breast.

This is part of a sample that, as a whole, favours compounds with a hit. Of some 83,000 tested, about 20% had one in any assay.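 How to read the values: 0–100, growth inhibition (40 = 60% inhibited); 0, no net growth; -100 to 0, cell death (-40 = 40% of starting cells died; -100 = all dead).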 Unmarked numbers belong to inactive results. The source made the active and inactive calls. Rule for the calls: active = growth percent below 10; inactive = the rest.

Take `Cc1ccc([C@H]2C(C(=O)c3ccc(Cl)cc3)C3(N[C@@H]2c2ccccc2)C(=O)Nc2ccccc23)cc1` (some centres not stated): the growth is 23.3% in [1]; 6.4% (active) in assay [2]; 66% in assay [3]; 52.2% in assay [4]; 49.4% in assay [5]; 53.2% in [6]. Further, the growth in [7] was 59.4%; in assay [8], 37.3%; in assay [9], 60.3%; in assay [10], 35.4%; in assay [11] it was 14.3%; in assay [12], 50.7%. The growth was 26.8% in assay [13]; 29.9% in assay [14]; 16% in [15]; 14% in assay [16]; 23.7% in assay [17]; 25.9% in assay [18]. Further, the growth in assay [19] was 1.9% (active).
Take `O=C(COc1ccc(NC(=O)Nc2ccc(Cl)c(Cl)c2)cc1)N=Nc1c(O)[nH]c2ccc([N+](=O)[O-])cc12`: the growth was 25.5% in assay [1]; 55.4% in assay [2]; 78.1% in assay [3]; 74.4% in [4]; 75.2% in assay [5]; 95.2% in [6]. Moreover, the growth in assay [7] was 74.4%; in assay [8] it was 56.8%; in assay [9], 57.4%; in assay [10] it was 100%; in [11], 66%; in [12] it was 50%. Also, the growth in [13] is 59.5%; in assay [14], 15.9%; in [15], 30.6%; in assay [16], 11.3%; in assay [17], 82.6%; in assay [18], 42.2%. For the same molecule, the growth in assay [19] was 32.6%.
For `CC1(C)CC[C@]2(C(=O)Nc3ccc(F)cc3)CC[C@]3(C)C(=CCC4[C@@]5(C)C[C@@H](O)[C@H](O)[C@@](C)(CO)C5CC[C@]43C)C2C1` (some centres not stated), the growth was 1.68% (active) in [1]; 0.573% (active) in assay [2]; 48.1% in [3]; 32.6% in assay [4]; 49.4% in [5]; 24.8% in assay [6]. The growth in [7] was 63.5%; in assay [8], 58%; in [9], 45.5%; in assay [10] it was 43%; in assay [11], 15.5%; in assay [12], 33.2%. Further, the growth in assay [13] was 39.9%; in assay [14], 59.4%; in [15] it was 7.64% (active); in assay [16], 17.2%; in [17] it was 36%; in assay [18] it was 30.1%. Moreover, the growth in [19] was 7.26% (active).
For the molecule `Cc1cc(C)cc(NC(=O)Cn2cc(COn3nnc4ccccc43)nn2)c1`, the growth was 90.1% in [1]; 108% in [2]; 104% in assay [3]; 102% in assay [4]; 109% in [5]; 103% in [6]. For the same molecule, the growth is 104% in [7]; 129% in assay [8]; 102% in assay [9]; 102% in [10]; 100% in assay [11]; 108% in [12]. For the same molecule, the growth in assay [13] was 100%; in [14], 115%; in assay [15], 99.5%; in assay [16] it was 103%; in assay [17] it was 104%; in assay [18], 114%. Further, the growth in assay [19] was 98.7%.
Consider `Cn1cc(NC(=O)c2cc(NC(=O)c3ccc(/C=C/c4ccccc4)cc3)cn2C)cc1C(=O)NCCCN1CCOCC1`, for which the growth in assay [1] is -22.3% (active); in [2], -47.7% (active); in assay [3], 15.4%; in [4], 93.9%; in [5], 63%; in assay [6], 98.4%. In addition, the growth in assay [7] was 58.3%; in assay [8] it was 24.5%; in [9], 64.6%; in [10], 90.2%; in [11] it was 46.4%; in assay [12], 71.7%. Besides, the growth in [13] was -73.1% (active); in [14] it was -34% (active); in [15], -84.8% (active); in assay [16], -90.1% (active); in assay [17], -80.1% (active); in [18] it was -45.8% (active). For the same molecule, in assay [19], the growth was -61.3% (active).
As for `COc1ccc(-c2nc(SCC(C)C)nc(NCCc3c[nH]c4ccccc34)c2C#N)cc1`, the growth was 19.7% in assay [1]; 42.8% in assay [2]; 80.4% in assay [3]; 81.5% in [4]; 73.8% in assay [5]; 71.7% in [6]. Also, the growth is 101% in assay [7]; 85.4% in assay [8]; 43.2% in assay [9]; 61.3% in assay [10]; 22.6% in [11]; 80.8% in assay [12]. Further, the growth in assay [13] was 80.7%; in assay [14], 72.7%; in assay [15] it was 22.8%; in assay [16], 25.1%; in [17] it was 62.6%; in [18] it was 52.8%. Further, the growth in assay [19] is 58.4%.
In the case of `COc1cc2oc(-c3cccc(C(=O)Nc4ccc(Cl)cc4)c3)cc(=O)c2c(OCCNC(=O)[C@H](CCC(=O)OC(C)(C)C)NC(=O)OC(C)(C)C)c1OC`, the growth was 72.9% in [1]; 78.1% in [2]; 100% in assay [3]; 107% in assay [4]; 93% in [5]; 102% in assay [6]. Also, the growth is 89.9% in assay [7]; 110% in assay [8]; 92.6% in assay [9]; 91.5% in [10]; 78.7% in [11]; 100% in assay [12]. For the same molecule, the growth in assay [13] was 100%; in [14] it was 112%; in assay [15], 83%; in assay [16] it was 95.6%; in [17], 118%; in assay [18], 102%. Besides, the growth in assay [19] was 105%.
As for `CCCCCCCCc1ccc(S(=O)(=O)Nc2ccc(CC)cc2C(=O)O)cc1`, the growth was 96.7% in [1]; 71.1% in assay [2]; 95.1% in assay [3]; 117% in assay [4]; 96% in assay [5]; 106% in [6]. Besides, the growth in assay [7] is 97.4%; in assay [8] it was 113%; in [9], 103%; in assay [10] it was 96%; in assay [11], 76.6%; in assay [12] it was 108%. Further, the growth was 101% in assay [13]; 103% in assay [14]; 86% in assay [15]; 87.7% in assay [16]; 113% in assay [17]; 97.7% in assay [18]. For the same molecule, the growth in [19] was 82.2%.

The values are drawn from PubChem BioAssay (NCI).
